In PubChem BioAssay (NCATS) one finds max response, outcome and Potency data, which are given here for 31 compounds.

Common to all, as to assay: Cytotoxic Profiling of Annotated Libraries Using Quantitative High-Throughput Screening (AID 1296008); further: nearly all actives have a fitted effect of over 60% in size
Common to all, as to conditions: Five cell lines viability, CellTiter-Glo ATP luminescence, 48-72 h; max response: active compounds read low
A general note: ATP-based viability assays read luminescence as a measure of living cells.

Assay [1] has as its system HaCat. The gist of the method: (§1)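 Cells exposed to compounds for 48 or 72 hr at 37 degrees Celsius. Viability read as ATP-coupled luminescence with CellTiter-Glo after 10 min at room temperature.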
The test system of assay [2] is KB-3-1. The gist of the method:
as §1

Assay [3] has as its system NIH3T3. Put shortly: as §1

Inconclusive results are not listed. A number with no mark means an inactive call. Activity calls are given as the source filed them. The call rests on the fitted dose curve; in most records, active means well fitted inhibition curve with a large enough effect; inconclusive means small, poorly fitted or top-dose-only effect; inactive means flat fitted curve, though single readings scatter.
On the % scale 0 is the no-effect control and ±100 the full control effect; potency means the concentration at half of the fitted maximal effect.

For `CCCOC(c1cc2nccc(C(=O)O)c2[nH]1)c1ccccc1Cl` (stereo not drawn), the max response in assay [1] is -2.87%; in assay [3], 4.32%. For the same compound, the call in assay [2] was inactive.

On to `C[C@H]1CC[C@@]2(OC1)O[C@H]1CC3C4CC[C@H]5C[C@@H](O)[C@H](O)C[C@]5(C)C4=CC(=O)[C@]3(C)[C@H]1[C@@H]2C` (stereo partly drawn), for which the max response in assay [1] was -0.134%; in assay [2], 0.923%; in assay [3] it was -10.8%.

In the case of `C[C@@H]1N[C@H]2N(C1=O)c1ccccc1[C@@]2(O)C[C@@H]1C(=O)N[C@@H](C)c2nc3ccccc3c(=O)n21`, the values for the max response in assay [1] and in assay [3] were 1.5% and -0.438%, respectively. Also, the outcome in assay [2] was inactive.

Regarding `CC12CCC3c4ccc(O)cc4CCC3C1CC(OC1OC(C(=O)O)C(O)C(O)C1O)C2O` (stereo not drawn), the max response is -15% in assay [1] and 4.17% in assay [3]. Also, the compound was called inactive in assay [2].

As for `COC(=O)N1CCC(n2ncc3c(N4CCOCC4)nc(-c4ccc(NC(=O)Nc5ccc(CO)cc5)cc4)nc32)CC1`, the Potency in assay [1] was 3.66 µM (active); in assay [2], 0.231 µM (active); in assay [3], 1.46 µM (active).

Consider `CC1=CC2C(CC1OC1OC(CO)C(O)C(O)C1O)C(C)CC(=O)C2C(C)C` (stereo not drawn), for which the max response in assay [1] is -4.3%; in assay [3], 1.5%. Also, the result in assay [2] was inactive.

`CC(C)(C)CCN1C[C@@H]2C(CNC(=O)c3cc(Cl)cc(Cl)c3)[C@@H]2C1` (stereo partly drawn): the max response in assay [1] is -17.8%; in assay [2] it was -5.02%; in assay [3], -2.97%.

On to `COc1ccc([C@H]2CNC(=O)C2)cc1OC1CCCC1`, for which the max response in assay [1] is -27.2%; in assay [2], -2.59%; in assay [3], -18.3%.

As for `CC1CC(O)/C=C/C(O)C(O)CC(=O)Cc2c(Cl)c(O)cc(O)c2C(=O)O1` (stereo not drawn), the max response was -4.28% in assay [1] and -18.1% in assay [3]. For the same compound, the compound was called inactive in assay [2].

With `CO[C@H]1C[C@@H]2CC[C@@H](C)[C@@](O)(O2)C(=O)C(=O)N2CCCC[C@H]2C(=O)O[C@H]([C@H](C)C[C@@H]2CC[C@@H](OP(C)(C)=O)[C@H](OC)C2)CC(=O)[C@H](C)/C=C(\C)[C@@H](O)[C@@H](OC)C(=O)[C@H](C)C[C@H](C)/C=C/C=C/C=C/1C`, the max response in assay [1] was -0.379%; in assay [2], 3.84%; in assay [3] it was -16.2%.

For the compound `Cc1[nH]c2ccccc2c1C1=C(NCCc2ccc(F)cc2)C(=O)N(C)C1=O`, the Potency in assay [1] is 8.2 µM (active); in assay [3], 14.6 µM (active). Moreover, the max response in assay [2] was -15.2%.

Regarding `CC(=O)OC[C@H]1O[C@H](O[C@]2(CO)O[C@H](CO)[C@@H](OC(=O)/C=C/c3ccccc3)[C@@H]2O)[C@H](O)[C@@H](O)[C@@H]1O`, the max response in assay [1] was -2.48%; in assay [3] it was -0.33%. Further, the call in assay [2] was inactive.

Regarding `CC1(C=O)CC[C@]2(C(=O)O[C@@H]3O[C@H](CO)[C@@H](O)[C@H](O)[C@H]3O)CC[C@]3(C)C(=CCC4[C@@]5(C)C[C@H](O)[C@H](O[C@@H]6OC[C@@H](O)[C@H](O)[C@H]6O)[C@@](C)(CO)C5CC[C@]43C)C2C1` (stereo partly drawn), the max response in assay [1] is -0.307%; in assay [3], -1.18%. Moreover, the compound was called inactive in assay [2].

As for `CC/C=C\CC1C(=O)C=CC1(CCCCCCCC(=O)O)OC(C)=O` (stereo not drawn), the max response was 3.46% in assay [1] and 4.26% in assay [3]. Moreover, the compound was classed as inactive in assay [2].

Consider `C=C[C@H]1[C@H](O[C@@H]2O[C@H](CO)[C@@H](O)[C@H](O)[C@H]2O)OC=C(C(=O)OC)[C@H]1C/C=C(/C=O)[C@@H]1C(C(=O)OC)=CO[C@@H](O[C@@H]2O[C@H](CO)[C@@H](O)[C@H](O)[C@H]2O)[C@@H]1C=C`, for which the max response in assay [1] was -4.96%; in assay [2], 1.41%; in assay [3], 4.13%.

On to `COc1cc2ncnc(Nc3ccc(F)c(Cl)c3)c2cc1NC(=O)/C=C/CN1CCCCC1`, for which the Potency in assay [1] was 0.0411 µM (active); in assay [2], 13 µM (active); in assay [3], 16.4 µM (active).

Consider `C[C@]12C=C[C@@]3(CCC4[C@](C)(CO)CCC[C@@]4(C)C3CC1)C2` (stereo partly drawn), for which the max response in assay [1] is -20.7%; in assay [2], 4.11%; in assay [3], -6.89%.

In the case of `CC1OC(OC2C(OC3C(O[C@H]4CC[C@@]5(C)C(CC[C@]6(C)C5C(=O)C=C5C7CC(C)(C)CC(O)[C@]7(C)CC[C@]56C)C4(C)C)OC(C(=O)O)C(O)C3O)OCC(O)C2O)C(O)C(O)C1O` (stereo partly drawn), the max response in assay [1] was -1.72%; in assay [2] it was -2.68%; in assay [3] it was -3.29%.

`CC1(C)CCC2(C(=O)OC3OC(CO)C(O)C(O)C3O)CCC3(C)C(=CCC4C5(C)CCC(OC6OC(C(=O)O)C(OC7OC(CO)C(O)C(O)C7O)C(OC7OC(CO)C(O)C(O)C7O)C6O)C(C)(C)C5CCC43C)C2C1` (stereo not drawn): the max response in assay [1] is 0.399%; in assay [2], 6.58%; in assay [3] it was -0.359%.

As for `COc1ccc(CNC(=O)c2sc3nc(C)cc(C)c3c2N)cc1`, the max response was -25% in assay [1], -4.88% in assay [2] and -5.95% in assay [3].

On to `COc1ccc(/C=C/C(=O)O[C@@H]2[C@@H](O)[C@H](C)O[C@@H](O[C@H]3[C@@H]4C=CO[C@@H](O[C@H]5O[C@@H](CO)[C@H](O)[C@@H](O)[C@@H]5O)[C@@H]4[C@@]4(CO)O[C@@H]34)[C@@H]2OC(C)=O)cc1`, for which the max response was 3.75% in assay [1], 9.04% in assay [2] and 1.61% in assay [3].

Take `COC(=O)C[C@H]1C(C)(C)[C@H](OC(C)=O)C2CC3=C4CC(=O)O[C@@H](c5ccoc5)[C@]4(C)CCC3[C@@]1(C)C2=O` (stereo partly drawn): the max response in assay [1] is 1.4%; in assay [2] it was 4.19%; in assay [3], -4.77%.

Regarding `CC(=O)O[C@@H]1C[C@@H](OC(C)=O)C(C)(C)/C=C/[C@H](C)[C@H](OC(C)=O)[C@@]2(O)C[C@H](C)[C@H](OC(=O)c3ccccc3)[C@@H]2/C=C/1C`, the max response in assay [1] is 4.68%; in assay [2], 5.28%; in assay [3] it was -4.04%.

Take `CNC(=O)c1ccccc1Nc1nc(Nc2ccc(N3CCNCC3)cc2)ncc1Cl`: the Potency is 0.0092 µM (active) in assay [1], 0.0259 µM (active) in assay [2] and 0.082 µM (active) in assay [3].

With `C=C[C@H]1CN2CC[C@H]1C[C@@H]2C(O)c1ccnc2ccc(OC)cc12` (stereo partly drawn), the max response in assay [1] is 2.46%; in assay [2] it was 4.51%; in assay [3], 3.58%.

Take `CC1=CC(=O)C(=C(C)C)CC2C1CCC2(C)O` (stereo not drawn): the figures for the max response in assay [1], in assay [2] and in assay [3] were -1.27%, 8.27% and -2.64%, respectively.

As for `CC[C@@H](N)CNc1ccnc(-c2cc(-c3cnn(C)c3)ccc2O)n1`, the Potency in assay [1] was 5.8 µM (active); in assay [2], 4.61 µM (active); in assay [3] it was 14.6 µM (active).

Turning to `C[C@@H]1C(=O)O[C@H](C)[C@H]1CC(=O)[C@](C)(O)[C@H]1CC[C@@]2(O)C3=CC(=O)[C@@H]4C[C@@H](O)[C@@H](O)C[C@]4(C)C3CC[C@]12C` (stereo partly drawn), the results for the max response in assay [1], in assay [2] and in assay [3] were -15.8%, -2.99% and 1.5%, respectively.

For the compound `CC(C)CNCc1ccc(-c2ccccc2S(=O)(=O)N2CCCC2)cc1`, the figures for the max response in assay [1], in assay [2] and in assay [3] were -12.3%, -1.28% and -1.63%, respectively.

`C=C[C@]1(C)C=C2CCC3C(C)(CCC[C@@]3(C)C(=O)O)C2CC1` (stereo partly drawn): the max response in assay [1] was -0.617%; in assay [2] it was 8.11%; in assay [3], -2.38%.

Consider `CCc1ccc(Cc2ccc3c(c2)[C@]2(OC3)O[C@H](CO)[C@@H](O)[C@H](O)[C@H]2O)cc1`, for which the results for the max response in assay [1], in assay [2] and in assay [3] were 3.62%, -4.58% and 1.11%, respectively.
